# Laboratory results published in PMC7862700, “An all-to-all approach to the identification of sequence-specific readers for epigenetic DNA modifications on cytosine”.
# Tests used:
# Assay in all cases: DAPPL (digital affinity profiling via proximity ligation, sequencing); 10 mM Tris-HCl pH 7.5, 50 mM NaCl, 1 mM DTT, 4% glycerol, room temperature, 30 min; GST-TFs on glutathione beads, 16-mer random dsDNA library, 0.1% formaldehyde crosslink after washing; high values mean tight binding
# FLI1 = target: T1, FLI1 (Homo sapiens, UniProt Q01543 1-452); conditions: protein: recombinant; tags: N-terminal GST; dsDNA, one strand shown
# T1 sequence: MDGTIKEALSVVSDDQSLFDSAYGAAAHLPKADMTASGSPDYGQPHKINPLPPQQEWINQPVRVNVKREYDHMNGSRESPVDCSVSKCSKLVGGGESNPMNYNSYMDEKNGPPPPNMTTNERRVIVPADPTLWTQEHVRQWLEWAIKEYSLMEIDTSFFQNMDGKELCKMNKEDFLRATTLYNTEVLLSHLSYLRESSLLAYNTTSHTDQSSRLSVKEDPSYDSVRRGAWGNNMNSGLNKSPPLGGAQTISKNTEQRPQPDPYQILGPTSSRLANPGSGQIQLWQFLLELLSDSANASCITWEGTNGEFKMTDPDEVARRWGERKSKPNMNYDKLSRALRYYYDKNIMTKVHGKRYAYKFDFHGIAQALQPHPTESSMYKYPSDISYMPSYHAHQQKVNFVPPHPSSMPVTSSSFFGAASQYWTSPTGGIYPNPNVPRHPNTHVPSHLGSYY
# Outline: (§1)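 Binding signal is defined as a hexamer's read frequency for one factor over its frequency for the tag-only sample. To obtain reads, GST-fused human transcription factors were expressed in yeast, captured on glutathione beads, barcoded with DNA and pooled with that sample. Pools met 200 nmole of a 16-mer random double-stranded DNA library in Tris/NaCl/DTT/glycerol buffer for 30 min at room temperature before washing, 0.1% formaldehyde crosslinking, proximity ligation (BsaI/T4 ligase, 1 h, 37 °C), PCR and Illumina NextSeq500 sequencing.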
# ELK1 = target: T2, ELK1 (Homo sapiens, UniProt P19419 1-428); conditions: protein: recombinant; tags: N-terminal GST; dsDNA, one strand shown
# T2 sequence: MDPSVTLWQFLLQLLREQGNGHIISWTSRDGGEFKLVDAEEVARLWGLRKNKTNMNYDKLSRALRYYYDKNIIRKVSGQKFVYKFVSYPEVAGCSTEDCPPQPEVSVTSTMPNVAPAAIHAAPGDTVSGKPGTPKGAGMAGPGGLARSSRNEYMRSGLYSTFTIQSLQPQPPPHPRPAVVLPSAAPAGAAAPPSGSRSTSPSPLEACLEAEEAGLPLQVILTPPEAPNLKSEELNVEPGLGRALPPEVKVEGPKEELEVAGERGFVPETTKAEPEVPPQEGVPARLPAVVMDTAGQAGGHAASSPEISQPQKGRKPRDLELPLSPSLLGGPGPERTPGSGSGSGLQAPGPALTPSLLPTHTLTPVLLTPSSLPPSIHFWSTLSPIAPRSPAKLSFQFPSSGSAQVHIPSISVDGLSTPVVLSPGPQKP
# Outline: as §1
# GABPA = target: T3, GABPA (Homo sapiens, UniProt Q06546 1-454); conditions: protein: recombinant; tags: N-terminal GST; dsDNA, one strand shown
# T3 sequence: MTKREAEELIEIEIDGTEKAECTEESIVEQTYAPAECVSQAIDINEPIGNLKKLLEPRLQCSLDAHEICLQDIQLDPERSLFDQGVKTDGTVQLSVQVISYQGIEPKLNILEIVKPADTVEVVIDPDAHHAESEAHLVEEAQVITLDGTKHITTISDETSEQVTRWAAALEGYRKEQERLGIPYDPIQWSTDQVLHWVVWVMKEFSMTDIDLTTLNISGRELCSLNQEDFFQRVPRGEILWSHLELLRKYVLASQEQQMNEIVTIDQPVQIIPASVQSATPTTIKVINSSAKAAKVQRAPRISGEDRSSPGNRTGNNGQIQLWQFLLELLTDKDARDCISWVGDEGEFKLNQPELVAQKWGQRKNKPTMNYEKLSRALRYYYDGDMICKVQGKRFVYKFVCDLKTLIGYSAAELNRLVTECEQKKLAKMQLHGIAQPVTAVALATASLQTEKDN
# Outline: as §1
# ERG = target: T4, ERG (Homo sapiens, UniProt P11308 1-479); conditions: protein: recombinant; tags: N-terminal GST; dsDNA, one strand shown
# T4 sequence: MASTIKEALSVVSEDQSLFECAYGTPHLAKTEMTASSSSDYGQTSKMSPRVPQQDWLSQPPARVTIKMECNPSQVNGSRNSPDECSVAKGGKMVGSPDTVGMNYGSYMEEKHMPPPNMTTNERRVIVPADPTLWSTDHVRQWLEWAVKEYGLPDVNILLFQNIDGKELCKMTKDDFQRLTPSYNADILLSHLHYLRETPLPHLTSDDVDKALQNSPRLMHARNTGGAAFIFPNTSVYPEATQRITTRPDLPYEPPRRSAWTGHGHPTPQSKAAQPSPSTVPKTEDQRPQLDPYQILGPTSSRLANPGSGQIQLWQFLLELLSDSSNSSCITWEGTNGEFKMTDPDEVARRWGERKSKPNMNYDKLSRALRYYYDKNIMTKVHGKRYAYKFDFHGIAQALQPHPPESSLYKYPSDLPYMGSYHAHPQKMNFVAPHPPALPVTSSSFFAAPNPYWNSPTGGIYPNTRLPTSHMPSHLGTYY
# Outline: as §1
# ELF1 = ELF1 (Homo sapiens, UniProt P32519 1-619); conditions: protein: recombinant; tags: N-terminal GST; dsDNA, one strand shown
# Chain of ELF1 (P32519 whole entry): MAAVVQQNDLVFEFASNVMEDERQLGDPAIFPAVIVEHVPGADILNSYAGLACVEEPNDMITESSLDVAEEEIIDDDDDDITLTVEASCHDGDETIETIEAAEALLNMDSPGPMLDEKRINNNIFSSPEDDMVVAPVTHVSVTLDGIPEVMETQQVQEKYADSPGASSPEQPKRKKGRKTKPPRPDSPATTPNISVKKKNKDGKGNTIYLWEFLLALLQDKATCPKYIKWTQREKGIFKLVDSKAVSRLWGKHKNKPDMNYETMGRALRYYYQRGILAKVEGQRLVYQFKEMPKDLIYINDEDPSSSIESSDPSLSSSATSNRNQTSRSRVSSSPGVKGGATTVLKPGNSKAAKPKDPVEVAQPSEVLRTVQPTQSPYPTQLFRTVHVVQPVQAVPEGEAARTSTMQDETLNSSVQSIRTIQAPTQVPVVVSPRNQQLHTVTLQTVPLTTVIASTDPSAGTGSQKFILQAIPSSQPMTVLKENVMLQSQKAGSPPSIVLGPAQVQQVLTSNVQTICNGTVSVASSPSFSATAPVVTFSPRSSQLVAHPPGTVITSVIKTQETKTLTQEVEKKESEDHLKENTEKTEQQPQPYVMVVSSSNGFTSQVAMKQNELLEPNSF
# Outline: as §1
# EHF = target: T5, EHF (Homo sapiens, UniProt Q9NZC4 1-300); conditions: protein: recombinant; tags: N-terminal GST; dsDNA, one strand shown
# T5 sequence: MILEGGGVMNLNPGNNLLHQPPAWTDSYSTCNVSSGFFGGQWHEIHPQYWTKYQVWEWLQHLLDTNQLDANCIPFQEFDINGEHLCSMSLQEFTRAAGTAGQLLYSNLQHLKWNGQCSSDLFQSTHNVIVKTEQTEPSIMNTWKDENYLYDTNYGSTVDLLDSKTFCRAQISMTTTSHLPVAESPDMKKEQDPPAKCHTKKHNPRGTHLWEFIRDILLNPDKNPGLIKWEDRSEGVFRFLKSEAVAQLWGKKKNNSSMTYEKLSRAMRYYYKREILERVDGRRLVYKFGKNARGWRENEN
# Outline: as §1
# SPI1 = SPI1 (Homo sapiens, UniProt P17947 1-270); conditions: protein: recombinant; tags: N-terminal GST; dsDNA, one strand shown
# Outline: as §1
# SPIB = SPIB (Homo sapiens, UniProt Q01892 1-262); conditions: protein: recombinant; tags: N-terminal GST; dsDNA, one strand shown
# Chain of SPIB (Q01892 whole entry): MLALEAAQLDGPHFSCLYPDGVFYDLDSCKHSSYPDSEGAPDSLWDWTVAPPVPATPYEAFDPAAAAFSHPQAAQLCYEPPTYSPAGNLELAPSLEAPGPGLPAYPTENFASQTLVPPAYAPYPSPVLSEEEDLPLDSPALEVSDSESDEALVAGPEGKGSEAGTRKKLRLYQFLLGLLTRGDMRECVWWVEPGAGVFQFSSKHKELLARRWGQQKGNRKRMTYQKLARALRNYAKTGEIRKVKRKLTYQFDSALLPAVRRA
# Outline: as §1
# ELK3 = target: T6, ELK3 (Homo sapiens, UniProt P41970 1-407); conditions: protein: recombinant; tags: N-terminal GST; dsDNA, one strand shown
# T6 sequence: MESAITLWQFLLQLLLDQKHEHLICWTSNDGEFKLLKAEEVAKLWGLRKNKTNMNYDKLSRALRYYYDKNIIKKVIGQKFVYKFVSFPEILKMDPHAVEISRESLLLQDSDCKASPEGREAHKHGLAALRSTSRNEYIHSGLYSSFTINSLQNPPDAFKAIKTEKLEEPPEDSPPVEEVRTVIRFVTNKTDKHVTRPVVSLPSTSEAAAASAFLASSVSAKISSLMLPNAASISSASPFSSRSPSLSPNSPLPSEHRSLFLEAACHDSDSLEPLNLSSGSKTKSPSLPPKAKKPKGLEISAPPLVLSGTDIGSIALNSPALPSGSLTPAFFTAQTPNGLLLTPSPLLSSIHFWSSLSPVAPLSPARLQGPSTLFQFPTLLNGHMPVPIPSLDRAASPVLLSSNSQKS
# Outline: as §1
# FEV = target: T7, FEV (Homo sapiens, UniProt Q99581 1-238); conditions: protein: recombinant; tags: N-terminal GST; dsDNA, one strand shown
# T7 sequence: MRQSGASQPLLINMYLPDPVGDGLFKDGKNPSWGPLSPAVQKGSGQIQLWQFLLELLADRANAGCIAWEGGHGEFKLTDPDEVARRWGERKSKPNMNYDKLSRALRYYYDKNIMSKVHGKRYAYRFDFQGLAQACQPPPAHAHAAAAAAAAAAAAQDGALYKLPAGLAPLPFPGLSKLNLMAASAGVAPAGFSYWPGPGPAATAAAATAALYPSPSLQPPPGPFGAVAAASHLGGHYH
# Outline: as §1
# ETV5 = ETV5 (Homo sapiens, UniProt P41161 1-510); conditions: protein: recombinant; tags: N-terminal GST; dsDNA, one strand shown
# Chain of ETV5 (P41161 whole entry): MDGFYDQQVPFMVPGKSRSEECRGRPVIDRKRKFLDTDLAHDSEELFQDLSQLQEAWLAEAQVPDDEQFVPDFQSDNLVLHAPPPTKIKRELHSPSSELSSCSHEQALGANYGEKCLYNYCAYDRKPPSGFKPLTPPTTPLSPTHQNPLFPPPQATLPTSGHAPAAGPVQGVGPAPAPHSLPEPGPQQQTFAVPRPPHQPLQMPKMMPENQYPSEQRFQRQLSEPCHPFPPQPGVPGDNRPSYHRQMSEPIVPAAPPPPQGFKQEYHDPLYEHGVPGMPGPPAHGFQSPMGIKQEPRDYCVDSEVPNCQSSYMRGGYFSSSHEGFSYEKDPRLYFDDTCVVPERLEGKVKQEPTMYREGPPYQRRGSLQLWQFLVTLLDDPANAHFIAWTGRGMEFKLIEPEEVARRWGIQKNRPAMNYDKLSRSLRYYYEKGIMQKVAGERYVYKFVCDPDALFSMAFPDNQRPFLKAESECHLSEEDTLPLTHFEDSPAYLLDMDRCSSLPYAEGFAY
# Outline: as §1
# HSF1 = HSF1 (Homo sapiens, UniProt Q00613 1-529); conditions: protein: recombinant; tags: N-terminal GST; chain copies: 3; dsDNA, one strand shown
# Chain of HSF1 (Q00613 whole entry): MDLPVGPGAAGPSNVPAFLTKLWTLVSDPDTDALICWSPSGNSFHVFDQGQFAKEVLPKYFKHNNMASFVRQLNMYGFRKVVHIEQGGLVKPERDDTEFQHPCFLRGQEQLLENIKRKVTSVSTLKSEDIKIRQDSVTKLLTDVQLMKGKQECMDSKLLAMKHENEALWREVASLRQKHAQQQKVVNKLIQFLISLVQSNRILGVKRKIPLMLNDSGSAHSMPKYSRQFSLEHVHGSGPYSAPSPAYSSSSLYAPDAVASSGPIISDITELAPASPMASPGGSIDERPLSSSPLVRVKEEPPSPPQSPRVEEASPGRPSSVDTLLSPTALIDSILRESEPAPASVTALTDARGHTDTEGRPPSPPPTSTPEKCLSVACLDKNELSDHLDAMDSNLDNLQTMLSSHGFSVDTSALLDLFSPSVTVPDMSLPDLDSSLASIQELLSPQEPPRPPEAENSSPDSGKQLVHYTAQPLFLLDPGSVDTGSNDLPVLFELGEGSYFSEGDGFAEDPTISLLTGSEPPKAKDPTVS
# Outline: as §1
# SPIC = target: T8, SPIC (Homo sapiens, UniProt Q8N5J4 1-248); conditions: protein: recombinant; tags: N-terminal GST; dsDNA, one strand shown
# T8 sequence: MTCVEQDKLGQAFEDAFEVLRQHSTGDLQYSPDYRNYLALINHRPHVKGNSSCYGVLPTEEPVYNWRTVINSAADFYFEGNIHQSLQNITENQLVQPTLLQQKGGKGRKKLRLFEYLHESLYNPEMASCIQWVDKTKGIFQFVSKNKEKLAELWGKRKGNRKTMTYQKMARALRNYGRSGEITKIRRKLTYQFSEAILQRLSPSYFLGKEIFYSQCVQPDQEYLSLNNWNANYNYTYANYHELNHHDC
# Outline: as §1
# ELF4 = ELF4 (Homo sapiens, UniProt Q99607 1-663); conditions: protein: recombinant; tags: N-terminal GST; dsDNA, one strand shown
# Chain of ELF4 (Q99607 whole entry): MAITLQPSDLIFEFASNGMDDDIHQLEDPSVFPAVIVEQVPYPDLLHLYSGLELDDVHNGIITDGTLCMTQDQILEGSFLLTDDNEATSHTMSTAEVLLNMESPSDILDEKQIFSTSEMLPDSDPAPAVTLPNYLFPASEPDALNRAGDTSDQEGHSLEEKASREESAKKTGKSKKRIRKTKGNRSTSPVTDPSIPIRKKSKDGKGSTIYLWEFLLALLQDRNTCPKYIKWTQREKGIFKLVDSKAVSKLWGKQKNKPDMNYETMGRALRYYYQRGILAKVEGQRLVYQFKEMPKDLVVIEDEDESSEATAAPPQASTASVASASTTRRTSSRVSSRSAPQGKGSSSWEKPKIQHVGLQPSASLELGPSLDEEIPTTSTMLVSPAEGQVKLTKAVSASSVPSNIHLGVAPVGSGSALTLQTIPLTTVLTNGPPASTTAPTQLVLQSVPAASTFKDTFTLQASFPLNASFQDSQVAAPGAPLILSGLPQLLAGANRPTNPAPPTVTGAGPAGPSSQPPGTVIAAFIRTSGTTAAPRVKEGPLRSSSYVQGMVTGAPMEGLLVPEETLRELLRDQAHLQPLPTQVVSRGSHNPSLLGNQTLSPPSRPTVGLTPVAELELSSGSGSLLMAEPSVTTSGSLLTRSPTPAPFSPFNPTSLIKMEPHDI
# Outline: as §1
# ELK4 = target: T9, ELK4 (Homo sapiens, UniProt P28324-2 1-405); conditions: protein: recombinant; tags: N-terminal GST; dsDNA, one strand shown
# T9 sequence: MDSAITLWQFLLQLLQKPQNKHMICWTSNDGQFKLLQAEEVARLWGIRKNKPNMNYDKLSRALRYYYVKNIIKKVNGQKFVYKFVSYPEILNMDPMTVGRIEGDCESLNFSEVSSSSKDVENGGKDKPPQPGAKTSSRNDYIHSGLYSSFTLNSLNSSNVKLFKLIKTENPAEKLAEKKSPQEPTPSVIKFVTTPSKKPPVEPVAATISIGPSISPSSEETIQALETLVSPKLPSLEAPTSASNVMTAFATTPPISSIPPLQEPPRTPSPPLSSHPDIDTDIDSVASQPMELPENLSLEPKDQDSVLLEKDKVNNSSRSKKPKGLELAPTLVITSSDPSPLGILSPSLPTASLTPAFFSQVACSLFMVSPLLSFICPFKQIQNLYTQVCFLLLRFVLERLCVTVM
# Outline: as §1
# ETV2 = target: T10, ETV2 (Homo sapiens, UniProt O00321 1-342); conditions: protein: recombinant; tags: N-terminal GST; dsDNA, one strand shown
# T10 sequence: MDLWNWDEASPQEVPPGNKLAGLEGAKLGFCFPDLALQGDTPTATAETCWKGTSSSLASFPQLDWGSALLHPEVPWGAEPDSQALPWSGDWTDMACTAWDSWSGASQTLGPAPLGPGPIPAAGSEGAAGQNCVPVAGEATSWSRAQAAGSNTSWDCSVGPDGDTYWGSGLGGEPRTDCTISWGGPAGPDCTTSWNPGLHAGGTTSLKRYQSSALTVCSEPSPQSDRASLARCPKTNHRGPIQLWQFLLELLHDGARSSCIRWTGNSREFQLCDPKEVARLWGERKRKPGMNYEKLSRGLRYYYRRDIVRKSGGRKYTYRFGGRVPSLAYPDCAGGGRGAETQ
# Outline: as §1
# ELF3 = target: T11, ELF3 (Homo sapiens, UniProt P78545 1-371); conditions: protein: recombinant; tags: N-terminal GST; dsDNA, one strand shown
# T11 sequence: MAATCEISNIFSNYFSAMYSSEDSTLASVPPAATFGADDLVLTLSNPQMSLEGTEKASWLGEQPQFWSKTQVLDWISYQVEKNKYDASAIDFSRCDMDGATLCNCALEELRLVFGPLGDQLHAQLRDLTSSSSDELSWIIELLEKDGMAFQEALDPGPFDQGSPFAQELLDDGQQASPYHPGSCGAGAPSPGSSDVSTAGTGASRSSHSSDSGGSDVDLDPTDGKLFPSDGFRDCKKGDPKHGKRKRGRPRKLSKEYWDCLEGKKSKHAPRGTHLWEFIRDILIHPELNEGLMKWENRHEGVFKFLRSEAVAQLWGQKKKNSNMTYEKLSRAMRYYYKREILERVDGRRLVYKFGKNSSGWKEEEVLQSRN
# Outline: as §1
# CRX = CRX (Homo sapiens, UniProt O43186 1-299); conditions: protein: recombinant; tags: N-terminal GST; dsDNA, one strand shown
# Chain of CRX (O43186 whole entry): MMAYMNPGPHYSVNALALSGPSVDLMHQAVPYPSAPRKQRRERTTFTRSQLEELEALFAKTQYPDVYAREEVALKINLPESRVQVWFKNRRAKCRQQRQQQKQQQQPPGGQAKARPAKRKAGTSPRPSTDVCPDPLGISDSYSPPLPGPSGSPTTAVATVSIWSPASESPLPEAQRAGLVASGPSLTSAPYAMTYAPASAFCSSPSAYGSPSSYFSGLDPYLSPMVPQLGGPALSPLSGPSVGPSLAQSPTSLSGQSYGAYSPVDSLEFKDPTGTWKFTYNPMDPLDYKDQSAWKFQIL
# Outline: as §1
# ETV1 = ETV1 (Homo sapiens, UniProt P50549 1-477); conditions: protein: recombinant; tags: N-terminal GST; dsDNA, one strand shown
# Chain of ETV1 (P50549 whole entry): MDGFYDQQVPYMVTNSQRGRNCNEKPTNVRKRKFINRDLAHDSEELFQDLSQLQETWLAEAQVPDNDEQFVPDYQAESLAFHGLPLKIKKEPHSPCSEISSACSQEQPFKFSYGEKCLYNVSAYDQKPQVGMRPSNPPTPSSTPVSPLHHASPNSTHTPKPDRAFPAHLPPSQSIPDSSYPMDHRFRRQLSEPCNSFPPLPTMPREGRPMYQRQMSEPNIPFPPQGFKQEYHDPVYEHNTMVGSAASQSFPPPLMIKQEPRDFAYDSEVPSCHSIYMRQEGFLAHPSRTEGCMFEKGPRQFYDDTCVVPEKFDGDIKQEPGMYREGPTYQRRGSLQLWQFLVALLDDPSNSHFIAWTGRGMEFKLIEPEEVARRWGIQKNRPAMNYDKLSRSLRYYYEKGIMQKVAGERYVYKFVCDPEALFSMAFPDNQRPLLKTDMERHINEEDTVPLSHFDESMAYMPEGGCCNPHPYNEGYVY
# Outline: as §1
sequence,measurement,setting,value
TATAGT,binding signal,FLI1,"1.12 fold enrichment (6-mer frequency, TF over GST control)"
same,binding signal,ELK1,"1.1 fold enrichment (6-mer frequency, TF over GST control)"
same,binding signal,GABPA,"1.11 fold enrichment (6-mer frequency, TF over GST control)"
same,binding signal,ERG,"1.05 fold enrichment (6-mer frequency, TF over GST control)"
same,binding signal,ELF1,"1.07 fold enrichment (6-mer frequency, TF over GST control)"
same,binding signal,EHF,"1.12 fold enrichment (6-mer frequency, TF over GST control)"
same,binding signal,SPI1,"1.06 fold enrichment (6-mer frequency, TF over GST control)"
same,binding signal,SPIB,"1.04 fold enrichment (6-mer frequency, TF over GST control)"
same,binding signal,ELK3,"1.03 fold enrichment (6-mer frequency, TF over GST control)"
same,binding signal,FEV,"1.03 fold enrichment (6-mer frequency, TF over GST control)"
same,binding signal,ETV5,"1.11 fold enrichment (6-mer frequency, TF over GST control)"
same,binding signal,HSF1,"1.07 fold enrichment (6-mer frequency, TF over GST control)"
same,binding signal,SPIC,"1.09 fold enrichment (6-mer frequency, TF over GST control)"
same,binding signal,ELF4,"1.03 fold enrichment (6-mer frequency, TF over GST control)"
same,binding signal,ELK4,"1.31 fold enrichment (6-mer frequency, TF over GST control)"
same,binding signal,ETV2,"1.12 fold enrichment (6-mer frequency, TF over GST control)"
same,binding signal,ELF3,"1.28 fold enrichment (6-mer frequency, TF over GST control)"
same,binding signal,CRX,"1.34 fold enrichment (6-mer frequency, TF over GST control)"
same,binding signal,ETV1,"1.11 fold enrichment (6-mer frequency, TF over GST control)"
